Source: PubChem BioAssay AID504384 (National Center for Advancing Translational Sciences (NCATS), 2011)
Activity calls are given as the source filed them.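 The calls were made as follows: active = compound that blocked FSH-driven cAMP in FSH receptor cells, giving a fitted IC50; inactive = the rest.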

Target: Follicle-stimulating hormone receptor (Homo sapiens) (UniProt P23945)
Assay: Counterscreen for antagonists of the thyroid stimulating hormone receptor: ELISA activity in a Follicle Stimulating Hormone receptor cell line
Details: HEK293-FSHR, FSH-induced cAMP ELISA chemiluminescence
Description: TSH is an alpha/beta heterodimeric glycoprotein hormone secreted from the anterior pituitary gland which belongs to the glycoprotein hormone family. The actions of TSH are mediated by a seven-transmembrane receptor, which upon TSH binding couples preferentially to the G-alpha (s) protein (Gs), resulting in activation of adenylate cyclase and increase in cyclic adenosine 3', 5' monophosphate (cAMP). The TSH receptor (THSR) is mainly expressed in thyroid follicular cells and regulates their growth and function. This cell based assay was conducted on a TSHR transfected HEK 293 cell line, measuring cAMP stimulation using antibody-based Homogeneous Time Resolved Fluorescence (HTRF). Our goal is to identify small molecules that will inhibit (antagonize) the thyroid-stimulating hormone receptor (TSHR), a member of the 7 transmembrane-spanning receptor (7TMR) family of cell surface receptors. TSHR-mediated hyperthyroidism is important in thyroid pathology. The development of small molecule antagonists of TSHR may lead to therapeutic approaches for TSHR-mediated hyperthyroidism caused by constitutively activating mutations or stimulating auto-antibodies associated with Graves' disease. Graves' disease is the leading cause of hyperthyroidism and is caused by autoantibodies that stimulate TSHR (TsAbs) causing thyroid growth and unregulated overproduction of thyroid hormones and existing treatments have liabilities (agranulocytosis). In addition, TSHRs are known to be expressed in multiple extrathyroidal tissues including bone, brain, kidney, testis, fat and cells of the immune system but the role of the TSHR in these tissues is not clear. Therefore, TSHR antagonists/inverse agonists could be used as probes of extrathyroidal TSHR function. Finally, TSHR inverse agonists, which are a subclass of antagonists that inhibit agonist-independent (or basal or constitutive) TSHR signaling, could be used to inhibit TSH-independent signaling in patients with recurrent or metastatic thyroid cancer who are receiving thyroid hormone to suppress TSH. In order to confirm specificity of the compounds to the TSHR, a confirmatory assay was conducted on a similar family member, the Follicle Stimulating Hormone (FSH) receptor, transfected into a HEK 293 cell line, using an orthogonal detection technology to measure cAMP stimulation: an ELISA based cAMP competition assay using cAMP-Screen Direct System (Applied Biosystems, Foster City, CA).
Transiently transfected HEK-EM 293 cells or cells stably expressing FSHR were seeded into 96-well plates at a density of 7 x10^4 cells per well in DMEM containing 10% FBS. Cells were cultured for 24 h before incubation for 20 min in HBSS/10 mM HEPES (pH 7.4). To determine the effect of the compound on FSH induced FSHR activity, cells were incubated for 20 min with the compound in HBSS/HEPES without IBMX and subsequently for 40 min with bovine FSH (Sigma) and the compound in HBSS/HEPES supplemented with 1 mM IBMX at 37 C. The levels of cAMP in cells incubated in HBSS/HEPES without IBMX were subtracted in all experiments. After aspiration of the incubation medium, cells were lysed using lysis buffer of the cAMP-Screen Direct system (Applied Biosystems, Foster City, CA). The cAMP content of the cell lysate was determined using the method described in the manufacturer's protocol. The chemiluminescence signal was measured in a VICTOR3 V 1420 multilabel counter (PerkinElmer, Norwalk, CT). The potencies (EC50 and IC50) of the ligands were obtained from dose-response curves by data analysis with GraphPad Prism 4 for Windows.

Sequence of Follicle-stimulating hormone receptor (Homo sapiens) (P23945 whole entry, looked up): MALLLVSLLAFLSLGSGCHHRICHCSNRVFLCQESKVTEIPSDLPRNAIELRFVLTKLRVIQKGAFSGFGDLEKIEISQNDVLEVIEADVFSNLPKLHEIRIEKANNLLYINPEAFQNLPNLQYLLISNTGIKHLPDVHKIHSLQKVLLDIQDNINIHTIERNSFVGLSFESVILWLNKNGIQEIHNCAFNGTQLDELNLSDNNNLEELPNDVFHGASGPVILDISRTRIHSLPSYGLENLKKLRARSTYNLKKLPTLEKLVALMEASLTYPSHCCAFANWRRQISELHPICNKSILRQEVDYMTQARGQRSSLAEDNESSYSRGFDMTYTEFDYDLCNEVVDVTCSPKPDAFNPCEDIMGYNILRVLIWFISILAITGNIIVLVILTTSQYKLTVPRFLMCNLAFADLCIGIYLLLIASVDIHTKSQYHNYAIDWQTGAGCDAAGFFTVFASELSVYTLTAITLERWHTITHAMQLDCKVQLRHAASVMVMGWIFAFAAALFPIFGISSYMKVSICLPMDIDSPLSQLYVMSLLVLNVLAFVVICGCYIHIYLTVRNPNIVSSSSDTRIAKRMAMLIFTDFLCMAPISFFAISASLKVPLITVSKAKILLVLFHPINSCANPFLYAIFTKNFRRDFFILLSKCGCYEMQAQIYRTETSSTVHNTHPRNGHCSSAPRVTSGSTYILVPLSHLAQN

Row | SMILES | IC50 | outcome
1 | COc1ccc(C2Nc3ccccc3C(=O)N2Cc2ccco2)cc1CSc1c(C)cccc1C (stereo unspecified) | 14.6 µM (active) | –
2 | COc1ccc(C2Nc3ccccc3C(=O)N2Cc2ccco2)cc1COc1c(C)cc(NC(C)=O)cc1C (stereo unspecified) | – | inactive
3 | Cc1cccc(C)c1OCc1cccc(C2Nc3ccccc3C(=O)N2Cc2ccco2)c1 (stereo unspecified) | 8.2 µM (active) | –
4 | COc1ccc(C2Nc3ccccc3C(=O)N2Cc2ccco2)cc1COc1c(C)cccc1C (stereo unspecified) | 4.55 µM (active) | –
5 | CCc1cccc(CC)c1OCc1cc(C2Nc3ccccc3C(=O)N2Cc2ccco2)ccc1OC (stereo unspecified) | – | inactive
6 | COc1ccc(C2Nc3ccccc3C(=O)N2Cc2cccnc2)cc1COc1c(C)cccc1C (stereo unspecified) | 32.7 µM (active) | –
